Outcome data for 37 compounds are collected here from PubChem BioAssay AID2563 (Broad Institute, 2010).

The whole screen tested about 290,000 compounds, of which about 800 (0.28%) were called active.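 The calls were made as follows: active = fall in fluorescence gain of 50% or more versus controls, with final raw signal at or below 3038400; inconclusive = same 50% fall but final raw signal above 3038400; inactive = fall in fluorescence gain under 50%.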 For the sample, actives were picked, then their nearest neighbours and some compounds at random.

Chain of CAAX prenyl protease 2 (Saccharomyces cerevisiae (strain ATCC 204508 / S288c)) (Q03530 whole entry, looked up): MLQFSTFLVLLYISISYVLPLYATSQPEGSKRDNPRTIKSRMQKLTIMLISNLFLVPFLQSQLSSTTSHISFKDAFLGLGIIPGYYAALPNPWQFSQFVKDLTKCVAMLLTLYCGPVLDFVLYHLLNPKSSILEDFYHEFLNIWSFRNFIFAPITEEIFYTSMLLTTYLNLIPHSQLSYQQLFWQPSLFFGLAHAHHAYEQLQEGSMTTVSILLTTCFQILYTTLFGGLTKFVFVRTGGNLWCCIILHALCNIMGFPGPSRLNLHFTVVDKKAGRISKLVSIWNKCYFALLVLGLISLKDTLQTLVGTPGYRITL

This assay concerns the target CAAX prenyl protease 2 (Saccharomyces cerevisiae (strain ATCC 204508 / S288c)) (UniProt Q03530). Briefly: yeast Rce1p protease inhibitors, primary screen, biochemical, fluorescence, cell-free homogeneous (AID 2563). The following applies: yeast membranes, quenched prenylated peptide cleavage fluorescence.
On to `Cc1ccc(CC(=O)N(C)CC(=O)N(CC(C)C)c2c(N)n(CC(C)C)c(=O)[nH]c2=O)cc1C`, for which the compound was called inactive.
For `Cc1ccc(Cc2nnc(SCC(=O)Nc3ccccc3C)[nH]c2=O)cc1` the value was “inactive”; for `Cc1cccc(C)c1OCC(=O)NC(Cc1c[nH]c2ccccc12)C(=O)O` (configuration not stated), “inactive”; for `CC(=O)NC(Cc1c[nH]c2ccccc12)C(=O)NCCc1ccccc1` (configuration not stated), “inactive”.
The value for `CC(=O)NC(Cc1c[nH]c2ccccc12)C(=O)O` (configuration not stated) was “active”; that for `COc1ccccc1CCC(=O)NNC(=O)c1ccncc1` was “inactive”; that for `O=C(COC(=O)CCOc1ccccc1)Nc1cc(S(=O)(=O)N2CCCCC2)ccc1Cl` was “inactive”.
As for `CCN(CC)c1ccc(NC(=O)c2ccc(=O)[nH]c2)cc1S(=O)(=O)Nc1ccc(OC)cc1`, the compound was classed as inactive.
The value for `CCOC(=O)c1c(C)oc2cc(Sc3ccccc3)c(O)c(O)c12` was “inactive”; that for `O=C1CCCC(O)=C1N=Nc1ccc2ncsc2c1` was “active”.
For `O=C1CCCC(O)=C1N=Nc1ccc(S(=O)(=O)N2CCOCC2)cc1` the value was “inactive”.
For `COc1ccc(C(=O)N(Cc2ccccc2)c2ccc(C)cc2)cc1S(=O)(=O)N1CCOCC1` the value was “inactive”; for `CC1CC(C)(C)CC2(C1)NC(=O)N(CC(=O)Nc1nccs1)C2=O` (configuration not stated), “inactive”.
In the case of `COc1ccc(-c2cn3ccsc3n2)cc1`, the result was inactive.
As for `COc1ccc(-c2cn3ccc(C)cc3n2)cc1`, the outcome was active.
The value for `CCN(CC)S(=O)(=O)c1ccc(-c2cn3ccc(C)cc3n2)cc1` was “inactive”.
The value for `Cc1ccc(NC(=O)COC(=O)CNC(=O)c2ccc(Cl)cc2Cl)cc1S(=O)(=O)N1CCOCC1` was “inactive”.
The value for `C=CCc1ccccc1OCC(=O)N/N=C/c1ccccc1OCC` was “inactive”; that for `C=CCc1cccc(/C=N/NC(=O)COc2ccc(-n3cnnn3)cc2)c1O` was “active”.
For `O=C(COc1ccc(-n2cnnn2)cc1)Nc1ccccc1Cl`, the result was inactive.
For `CC(C)CN(C(=O)Cn1c(=O)cnc2ccccc21)C1CCS(=O)(=O)C1` (configuration not stated) the value was “inactive”; for `O=C(NCc1ccc(Cl)cc1)C(=O)NCC1CCCN1S(=O)(=O)c1cccs1` (configuration not stated), “inactive”.
With `CCCCN(C(=O)CCNC(=O)NC12CC3CC(CC(C3)C1)C2)c1c(N)n(CCCC)c(=O)[nH]c1=O`, the result was inactive.
The value for `CC(=O)c1ccc(NC(=O)C2CCCN2S(=O)(=O)c2cccs2)cc1` (configuration not stated) was “inactive”.
As for `COc1ccc2c(c1)O/C(=C\c1ccccc1O)C2=O`, the compound was called inactive.
The value for `Cc1cc(=O)[nH]c(SCc2ccc(Cl)cc2)n1` was “inactive”; that for `Cc1ccc2nc(SCc3cn4c(C)cc(C)nc4n3)[nH]c2c1` was “inactive”; that for `Cc1cc(C)nc(SCc2cn3c(C)cc(C)nc3n2)n1` was “active”.
The value for `COc1ccc(OCc2cn3c(C)cc(C)nc3n2)cc1` was “inactive”; that for `CCc1cccc(C)c1NC(=O)COC(=O)CNC(=O)c1cccs1` was “inactive”.
For `CCN(CC(=O)Nc1c(F)cccc1F)C(=O)c1ccc(S(=O)(=O)N2CCCCC2)cc1` the value was “inactive”; for `Cc1ccc(S(=O)(=O)N2CCCCC2)cc1C(=O)N(C)CC(=O)Nc1cccc(F)c1`, “inactive”.
For `O=C(Nc1ccc(F)c([N+](=O)[O-])c1)C1CCCO1` (configuration not stated), the compound was classed as inactive.
As to `CS(=O)(=O)Nc1cccc(C2=NN(S(=O)(=O)c3ccccc3)C(c3cccs3)C2)c1` (configuration not stated), the call was inactive.
The value for `Cc1ccc(C2CC(c3cccc(NS(C)(=O)=O)c3)=NN2S(C)(=O)=O)cc1` (configuration not stated) was “inactive”; that for `CS(=O)(=O)Nc1ccc(C2=NN(S(C)(=O)=O)C(c3cccs3)C2)cc1` (configuration not stated) was “active”.
In the case of `Cc1ccc(CN2CCN(c3ccccc3Cl)CC2)o1`, the result was inactive.
